Experiment [1] concerns the target PEG-3 (UniProt Q6IN02). Nature of the experiment: Peg3 promoter luciferase inhibitors, potency, dose response, cell-based, HeLa, CREF/GAPDH counter-screen panel (AID 624167). The conditions noted are these: CREF/GAPDH counter-screens; HeLa PEG-Prom luciferase reporter, overnight, run 1, dose range 1, at 100 µM (top of the series) unless noted. Background: A counterscreen serves to expose hits that act by an unwanted route or on another target.

Experiment [2] addresses PEG-3 (UniProt Q6IN02). The description is as above. The conditions noted are these: CREF/GAPDH counter-screens; HeLa PEG-Prom luciferase reporter, overnight, run 2, dose range 1, at 100 µM (top of the series) unless noted.

For 39 compounds, inhibition results are on record in PubChem BioAssay.

Sequence of PEG-3 (Q6IN02 whole entry, looked up): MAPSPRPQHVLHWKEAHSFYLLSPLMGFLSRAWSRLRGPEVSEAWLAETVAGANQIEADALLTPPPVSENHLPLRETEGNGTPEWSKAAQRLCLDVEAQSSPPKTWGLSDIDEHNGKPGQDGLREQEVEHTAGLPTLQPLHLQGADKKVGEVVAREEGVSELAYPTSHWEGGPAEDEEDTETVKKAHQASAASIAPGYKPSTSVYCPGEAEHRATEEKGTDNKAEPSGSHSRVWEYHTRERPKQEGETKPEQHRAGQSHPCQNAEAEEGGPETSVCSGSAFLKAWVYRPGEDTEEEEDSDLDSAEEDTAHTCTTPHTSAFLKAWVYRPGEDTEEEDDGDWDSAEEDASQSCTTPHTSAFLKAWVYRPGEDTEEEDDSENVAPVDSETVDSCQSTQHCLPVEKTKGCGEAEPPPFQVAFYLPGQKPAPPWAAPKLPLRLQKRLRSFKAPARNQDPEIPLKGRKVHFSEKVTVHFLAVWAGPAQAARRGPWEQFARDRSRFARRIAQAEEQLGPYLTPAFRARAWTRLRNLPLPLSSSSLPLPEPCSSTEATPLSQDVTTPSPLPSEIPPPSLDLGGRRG

On to `NC1=NC[C@H](Cc2ccccc2)N1CCc1cc(C(F)(F)F)cc(C(F)(F)F)c1`, for which the inhibition in the experiment with PEG-3 [1] and with PEG-3 [2] was 101% each time.
For `Cc1ccc(-c2cc(C(=O)Nc3nccs3)c3ccccc3n2)c(C)c1`, the inhibition in the experiment with PEG-3 [1] came out at 34%; with PEG-3 [2], 56.2%.
`COc1cc(/C=C/[N+](=O)[O-])ccc1OC(=O)/C=C/c1ccc(F)cc1`: the inhibition is -70.5% in the experiment with PEG-3 [1] and -151% in the experiment with PEG-3 [2].
On the same counts, the results for `Cc1nc(N2CCN(c3ccccn3)CC2)c2c(C)c(C(=O)Nc3ccccc3F)sc2n1` are 53.1% and 34.9%.
On the same counts, the results for `Cc1c(OCC(=O)NC2CC(C)(C)NC(C)(C)C2)ccc2c1oc(=O)c1ccccc12` are 98% and 101%.
On the same counts, the results for `COc1ccc(-c2cc(C(=O)N(C)Cc3ccccc3F)c3ccccc3n2)cc1OC` are 97.1% and 94.9%.
As to `CCN1CCN(Cc2ccc(NC(=O)c3cc(NC(=O)c4ccno4)cc(OC)c3)cc2C(F)(F)F)CC1`, the inhibition came out at 95.5% in the experiment with PEG-3 [1] and 102% with PEG-3 [2].
On the same counts, the results for `C[C@@H](NCCCn1cnc2c(OCc3ccccc3)ncnc21)c1cccc2ccccc12` are 94.9% and 101%.
For `O=C1NC(Cc2ccc(O)cc2)c2nc3ccc(F)cc3c(=O)n2-c2cc3ccccc3cc21` (stereo not drawn), in that order: 100% and 95.8%.
On the same counts, the results for `CCCCCCOc1ccc(/C(C)=N/NC2=NCCN2)cc1` are 101% and 101%.
Regarding `Cc1ccc(C(=O)N2CCN(c3ccc([N+](=O)[O-])c(NCc4cccnc4)c3)CC2)cc1`, the inhibition with PEG-3 [1] was 48.8%; in the experiment with PEG-3 [2] it was 47.4%.
For `CC1CCCCN1CCNC(=O)c1ccc2c(=O)n(Cc3ccc(Cl)cc3)c(=S)[nH]c2c1` (stereo not drawn), in that order: 101% and 99.1%.
With `O=C(Nc1ccc(S(=O)(=O)NC2=NCCCCC2)cc1)c1ccc([N+](=O)[O-])s1`, the inhibition was determined as 102% with PEG-3 [1] and 101% with PEG-3 [2].
For `O=C(CCCN1C(=O)/C(=C/c2ccccc2Cl)SC1=S)NNC(=O)c1ccccc1Cl`, in that order: 100% and 101%.
For `CC1CCCC(C)N1C(=C(Cl)Cl)C(=C1SCCS1)[N+](=O)[O-]` (stereo not drawn), in that order: 50.8% and 68.9%.
On the same counts, the results for `Cc1ccc2cc3c(N)c4c(C)ccc(C)c4nc3nc2c1` are 94.6% and 93.7%.
For `O=C(c1ccccc1)N(C(=O)c1ccccc1)c1ncnc2c1C(c1ccccc1)c1c(ccc3ccccc13)O2` (stereo not drawn), the results for the inhibition with PEG-3 [1] and with PEG-3 [2] were 52.7% and 28.4%, respectively.
On the same counts, the results for `COc1cccc(-c2cnc3c(NC=O)cc(-c4cccc(C(=O)N(C)C)c4)cn23)c1` are 98.8% and 97.5%.
On the same counts, the results for `c1ccc(CN2CCC(Nc3nc(-c4cccnc4)nc4ccccc34)CC2)cc1` are 102% and 94.1%.
In the case of `c1ccc(CCNc2nc(-c3ccncc3)nc3ccccc23)cc1`, the results for the inhibition with PEG-3 [1] and with PEG-3 [2] were 52.1% and 47.8%, respectively.
In the case of `CC(NNC(=S)N1CCN(c2ccccn2)CC1)c1nccc2ccccc12` (stereo not drawn), the results for the inhibition with PEG-3 [1] and in the experiment with PEG-3 [2] were 98.7% and 99.9%, respectively.
For `CN(C)c1ccc(N=Nc2nc3ccccc3n2C)cc1`, in that order: 98.1% and 98.9%.
For `Cc1cccc(/C=C2/Sc3ccc(C(=O)NCCN4CCCC4)cc3NC2=O)c1`, in that order: 99.2% and 101%.
On the same counts, the results for `COc1ccc2sc(N(CCCN(C)C)C(=O)c3ccc(S(=O)(=O)N4CCCc5ccccc54)cc3)nc2c1` are 98.4% and 102%.
With `CCCCCCCn1c(=N)n(CC(O)c2ccco2)c2ccccc21` (stereo not drawn), the inhibition in the experiment with PEG-3 [1] worked out at 101%; with PEG-3 [2], 99.1%.
For `COc1ccc(C2c3ccc4ccccc4c3Oc3ncn(CCO)c(=N)c32)cc1OC` (stereo not drawn), in that order: 99.1% and 101%.
On the same counts, the results for `COc1ccc(S(=O)(=O)N2c3ccccc3OCC2c2ccccc2)cc1` (stereo not drawn) are -135% and -3.52%.
Consider `CCCCCCC=C1CCC(CN2CCCC2)C1=O` (stereo not drawn), for which the inhibition turned out to be 98.4% with PEG-3 [1] and 101% with PEG-3 [2].
On the same counts, the results for `CC1(Cc2ccc(Cl)c(Cl)c2)C(=O)Nc2ccc(S(=O)(=O)NC3CCCCC3)cc21` (stereo not drawn) are 92.8% and 95.4%.
On the same counts, the results for `CCN(CC)CCN1CCN(c2cncc(-c3ccc4ccccc4c3)n2)CC1` are 98.9% and 102%.
For `O=C(Nc1cccc(S(=O)(=O)N2CCOCC2)c1)c1ccc2c(=O)n3c(nc2c1)CCCCC3`, in that order: 96.5% and 98%.
Regarding `CCCCCCCCNCCS(=O)(=O)NCc1ccc(OC)cc1`, the inhibition worked out at 98.9% with PEG-3 [1] and 95.7% in the experiment with PEG-3 [2].
For `COc1cccc(Nc2nc(C(N)Cc3ccccc3)cs2)n1` (stereo not drawn), in that order: 97.8% and 99.1%.
For `Fc1ccc([C@@H]2CCNC[C@H]2COc2ccc3c(c2)OCO3)cc1`, in that order: 102% and 101%.
On the same counts, the results for `Oc1ccc(C[C@H]2CNCCN2CCc2cc(C(F)(F)F)cc(C(F)(F)F)c2)cc1` are 97.5% and 102%.
Take `COc1cc(C=NO)nc(-c2ccccn2)c1`: the inhibition in the experiment with PEG-3 [1] is 71.9%; with PEG-3 [2], 73.1%.
For `CCC1(c2ccccc2)NC(=O)N(CC(=O)Nc2cc(S(=O)(=O)N3CCCCCC3)ccc2OC)C1=O` (stereo not drawn), in that order: 65.1% and 61%.
On the same counts, the results for `COc1ccc(CNC(=O)Nc2nc(C(N)Cc3ccc(F)cc3)cs2)cc1` (stereo not drawn) are 102% and 101%.
On the same counts, the results for `Cc1cc(C)nc(NC(=O)c2c(F)c(F)c(F)c(C(=O)Nc3cc(C)cc(C)n3)c2F)c1` are 96.5% and 98.3%.

As a reminder, the inhibition is the drop in the measured response relative to a control, in per cent.
